Among all 220,000 compounds or so, about 3,300 (1.5%) were called active. Many of the other results were omitted from the sample, so actives are more common in it than they were. Unmarked numbers belong to inactive results.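 How the source made its calls: active means compounds that cut the protein-peptide binding signal by more than 50% relative to plate controls in a single-dose test; inactive means the rest.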
The compounds below were run against Induced myeloid leukemia cell differentiation protein Mcl-1 (Homo sapiens) (UniProt Q07820) (assay: disruptors of Mcl-1 and Noxa BH3 peptide – biochemical, TR-FRET, 1536-well, primary screen (AID 1022;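 further: His-tagged Mcl-1 with rhodamine Noxa BH3 peptide and terbium anti-His antibody; 0% = Mcl-1 plus Noxa peptide wells and 100% = peptide-only wells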)). Conditions: TR-FRET Mcl-1/Noxa peptide binding, 2 h; at 21.7 µM; stronger effect = higher value.
Chain of Induced myeloid leukemia cell differentiation protein Mcl-1 (Homo sapiens) (Q07820 whole entry, looked up): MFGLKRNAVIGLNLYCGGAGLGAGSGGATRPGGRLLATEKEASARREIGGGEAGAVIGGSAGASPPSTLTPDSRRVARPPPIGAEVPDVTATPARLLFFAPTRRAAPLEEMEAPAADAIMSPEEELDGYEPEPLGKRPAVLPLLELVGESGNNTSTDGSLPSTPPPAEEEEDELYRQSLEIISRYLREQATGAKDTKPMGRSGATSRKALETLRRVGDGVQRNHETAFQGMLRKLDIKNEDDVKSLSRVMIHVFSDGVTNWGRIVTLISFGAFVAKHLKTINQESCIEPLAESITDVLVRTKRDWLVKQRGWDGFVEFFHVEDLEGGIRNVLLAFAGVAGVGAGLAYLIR

SMILES	inhibition
Cc1cc(C)cc(NC(=O)C2CCN(c3nc(C)cc(C)n3)CC2)c1	-11.6%
CC(=O)N1N=C(c2ccncc2)OC1(Cc1ccccc1)Cc1ccccc1	5.2%
Cc1ccccc1NC(=S)Nc1cccc([N+](=O)[O-])c1	11.3%
COc1cc(C(CCN2CCN(c3ccccc3)CC2)c2c(OC)cc(OC)c3ccc(=O)oc23)cc(OC)c1OC (configuration not stated)	12.8%
N#CC1=C(N)Oc2c(sc3ccccc23)C1c1ccco1 (configuration not stated)	51.5% (active)
Cc1ccc2cc(/C=N/Nc3ccc(C(=O)O)cc3)c(Cl)nc2c1	32.8%
Cc1ccc(S(=O)(=O)c2ccc(Cl)cc2)cc1S(=O)(=O)NC(C(=O)O)C(C)C (configuration not stated)	24%
CNC1(c2nnnn2-c2c(C)cccc2C)CCOC(C)(C)C1 (configuration not stated)	-14.2%
O=C(Cc1ccccc1)NCc1ccc(F)cc1	-0.05%
C=C(C)COc1ccc(-c2nc(N)ncc2-c2ccccc2OC)c(O)c1	19.2%
O=C(C1=C(O)C(=O)N(CCOCCO)C1c1ccccn1)c1cccs1 (configuration not stated)	11.8%
Cc1cnc(NC(=O)Cn2cnc3c2c(=O)n(C)c(=O)n3C)s1	3.66%
CCOC(=O)N1CCN(C(c2cccnc2)c2ccc3cccnc3c2O)CC1 (configuration not stated)	61.5% (active)
Fc1ccc(NC(=S)N2CCc3[nH]c4ccccc4c3C2)cc1	14.9%
CN(C)/C=C(/C(=O)c1ccc(Cl)c(Cl)c1)c1nnnn1-c1ccccc1	-12.2%
COc1ccc(OC)c(Nc2nc(-c3ccc(O)c(O)c3)cs2)c1	69.2% (active)
Cc1nc2c(ncn2-c2ccccc2)c(=O)n1NC(=O)CN1CCCC1	1.52%
Cc1nnc(SC(C(=O)c2ccccc2)c2ccccc2)[nH]c1=O (configuration not stated)	-5.97%
CCn1c(CN2C(=O)CSc3ccccc32)n[nH]c1=S	-15.7%
Oc1ccc2ccccc2c1N=Nc1nccs1	-81.5%
CC1CN(c2nc(Nc3ccccc3)nc(N)c2[N+](=O)[O-])CC(C)O1 (configuration not stated)	-24.5%

SMILES	inhibition
CCn1cc(C(=O)NCc2ccc3c(c2)OCO3)c2cc(OC)c(OC)cc2c1=O	74.5% (active)
COc1ccc(CCNC(=O)C2CC3Cn4c(nc5cc(C)c(C)cc54)C3N2C)cc1 (configuration not stated)	-4.09%
O=C(CCc1ccccc1)Nc1cccc(-c2nnc(-c3ccco3)o2)c1	14.2%
O=C(Nc1nnc(SCc2c(Cl)cccc2Cl)s1)c1cccc([N+](=O)[O-])c1	27.4%
CCS(=O)(=O)C1=NSC2=NC(=O)/C(=C\c3cc(C)n(-c4cccc(OC)c4)c3C)C(=N)N21	37.6%
Oc1ccccc1N1CCN(C(=S)NCc2ccccc2)CC1	16.6%
CC(C)CNC(=S)NC(=O)c1ccc(Cl)cc1	62.4% (active)
O=C1/C(=C/c2coc3ccc(O)cc3c2=O)SC(=S)N1c1ccccc1	56.9% (active)
CCc1ccccc1N1C(=O)C2C3CC(=O)C(c4ccccc43)C2C1=O (configuration not stated)	1.91%
COc1cc(/C=N/Nc2nc3ccccc3s2)ccc1O	27.8%
CC(C)n1c(CN2CCN(Cc3ccccc3)CC2)nc2ccccc21	24.8%
c1ccc(C2=Nc3cccc4cccc(c34)N2)cc1	37%
Cc1cc(-c2nc(C)c(-c3nnc(SCC(=O)Nc4ccccc4)n3C)s2)no1	3.26%
COc1ccc(/C=N/Nc2nc3ccccc3o2)cc1OC	-2.8%
CC(NCc1ccccc1OC1CCCC1)c1ccccc1 (configuration not stated)	-3.22%
COc1ccc(OCCC(=O)c2ccc(OC)cc2)cc1	16.6%
O=C(NCCCc1ccccc1)C1CCC(CNc2c(N3CCCCC3)c(=O)c2=O)CC1 (configuration not stated)	-3.38%
NC(N)=N/N=C/c1ccc(Cl)c([N+](=O)[O-])c1	8.52%
Nc1ccc(-c2sc(N)nc2-c2ccccc2)cc1	26.2%
CN(C(=O)Nc1ccc(Cl)cc1)n1cnc2ccccc2c1=O	-0.02%
O=C(NCCCN1CCN(c2ccc(F)cc2)CC1)Nc1ccc([N+](=O)[O-])cc1	52% (active)

SMILES	inhibition
CCCCNC(=O)OCCSCCS(=O)(=O)c1ccc(Cl)cc1	-6.78%
O=C1N(c2ccccc2)C(=Nc2ccccc2)SC12CC2	1.01%
COc1ccc(S(=O)(=O)Nc2ccc(O)c(Sc3nc4ccccc4s3)c2)cc1	21.8%
Cc1ccc(S(=O)(=O)N(C)C)cc1NC(=O)c1n[nH]c(=O)c2ccccc12	-4.07%
CC1=C/C(=N\S(=O)(=O)c2ccccc2)C(C(C)C)=CC1=O	17%
Clc1ccc(C2=CSC3=Nc4cccc5cccc(c45)N23)cc1	61.8% (active)
O=C(CSc1nnc(-c2ccco2)n1CC1CCCO1)c1ccccc1 (configuration not stated)	5.57%
Cc1ccc(Cc2cnc(NC(=O)/C(C#N)=C/c3ccc(-c4cccc([N+](=O)[O-])c4)o3)s2)cc1	24.9%
CC(C)(C)c1ccc(CCC2OCC(CN3CCOCC3)O2)cc1 (configuration not stated)	-0.05%
CCOc1cccc(/C=N/N2C(=O)CSC2=S)c1O	37.8%
O=C(C[n+]1ccc2c(c1)nnn2-c1ccccc1)c1ccc(Cl)cc1	4.1%
CNc1nc(Nc2ccc(C)c(Cl)c2)nc(N)c1[N+](=O)[O-]	26.8%
CCc1c(C)nc2cc(-c3cccs3)[nH]n2c1=O	7.24%
O=C(OCC1O[C@@H](OC(=O)c2cc(O)c(O)c(O)c2)[C@@H](OC(=O)c2cc(O)c(O)c(O)c2)[C@@H](OC(=O)c2cc(O)c(O)c(O)c2)[C@@H]1OC(=O)c1cc(O)c(O)c(O)c1)c1cc(O)c(O)c(O)c1 (some centres not stated)	114% (active)
COC(=O)c1nc(NC(=O)c2ccc(Cl)cc2)n[nH]1	-8.02%
Clc1ccccc1CSc1nnc(-c2ccco2)c(-c2ccco2)n1	109% (active)
O=C(COc1ccc([N+](=O)[O-])cc1)Nc1ccc(N2CCCC2)cc1	52.2% (active)
O=C(COC(=O)C1CCCCC1)Nc1ccc([N+](=O)[O-])cc1	-0.21%
CC(O)c1nc2c(c(=O)n(C)c(=O)n2C)n1C (configuration not stated)	-1.58%
N#C/C(=C/c1ccc(-c2ccccc2[N+](=O)[O-])o1)C(=O)NCCN1CCCCC1	26.3%

From PubChem BioAssay AID1022 (Emory University Molecular Libraries Screening Center, 2008)
